Source: PubChem BioAssay (Tox21)
Unmarked numbers belong to inactive results. The call rests on the fitted dose curve.

biological target: Thyrotropin-releasing hormone receptor (Homo sapiens) (UniProt P34981); test: qHTS assay to identify small molecule agonists of the thyrotropin-releasing hormone receptor (TRHR) signaling pathway (AID 1346891); conditions: TRHR-HEK293 calcium fluorescence, agonist mode; series mostly up to 57.6 µM; activation: at the top concentration;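 further: HEK293 cells expressing TRHR with calcium dye readout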
Procedure, shortened: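 HEK293/TRHR cells, 1500 per well, 18 h 37 °C; Ca dye 2 h 37 °C; pin-tool compound addition (agonist mode); kinetic fluorescence 3 min, 1 s reads; 15 concentrations, triplicate.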
On the % scale 0 is the no-effect control and ±100 the full control effect.

Sequence of Thyrotropin-releasing hormone receptor (Homo sapiens) (P34981 whole entry, looked up): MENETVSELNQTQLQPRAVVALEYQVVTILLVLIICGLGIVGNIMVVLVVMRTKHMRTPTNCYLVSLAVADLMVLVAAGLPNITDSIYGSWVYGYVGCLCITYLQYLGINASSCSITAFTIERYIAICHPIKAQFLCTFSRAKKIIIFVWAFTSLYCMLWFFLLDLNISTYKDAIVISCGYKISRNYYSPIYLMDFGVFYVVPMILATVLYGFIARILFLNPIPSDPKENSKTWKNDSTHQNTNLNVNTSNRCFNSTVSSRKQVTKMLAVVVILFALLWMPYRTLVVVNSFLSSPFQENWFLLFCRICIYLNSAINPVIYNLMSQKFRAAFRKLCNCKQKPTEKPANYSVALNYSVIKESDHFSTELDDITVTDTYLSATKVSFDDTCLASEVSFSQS

SMILES | activation
O=S(=O)(O)c1cccc2ccccc12 | 0.282%
CN(C)C(=O)Oc1cccc([N+](C)(C)C)c1 | -0.19% [at 26.5 µM]
CCN[C@@H]1C[C@H](N)[C@@H](OC2OC(CN)=CCC2N)[C@H](O)[C@H]1O[C@H]1OC[C@](C)(O)[C@H](NC)[C@H]1O (some centres not stated) | -0.947% [at 0.218 µM]
O=C(O)CNC(=O)c1ccc(CO)o1 | -0.185%
CC(C)(C)C(=O)Oc1ccc(S(=O)(=O)Nc2ccccc2C(=O)NCC(=O)O)cc1 | -0.366% [at 26.5 µM]
CN(C)CCN(C)CCN(C)C | 0.0293%
Cc1c(N)c(=O)n(-c2ccccc2)n1C | -0.0243% [at 26.5 µM]
Nc1ccn([C@@H]2O[C@H](CO)[C@@H](O)C2O)c(=O)n1 (some centres not stated) | -0.0052%
CC(C(=O)O)c1cccc(Oc2ccccc2)c1 (configuration not stated) | 0.169% [at 26.5 µM]
CCCCCCCCCCCCCCCCCCO | -0.189% [at 26.5 µM]
CC12CCC(C(=O)C1=O)C2(C)C (configuration not stated) | 0.0511%
Cc1ccc(C(=O)c2ccc(CC(=O)O)n2C)cc1 | -0.258% [at 26.5 µM]
CCCCCCCCCCCCCCC(=O)O | 0.0009%
NCCCC(N)(C(=O)O)C(F)F (configuration not stated) | 0.367% [at 26.5 µM]
Cc1coc2ccccc2c1=O | -0.321% [at 26.5 µM]
CC(C)COC(=O)c1ccc(N)cc1 | 0.41% [at 26.5 µM]
CN1[C@@H]2CC[C@H]1CC(OC(=O)C(O)c1ccccc1)C2 (some centres not stated) | 0.51% [at 26.5 µM]
